From PubChem BioAssay (Tox21)
Inconclusive results are not listed. Active and inactive are the calls of the source. Unless noted, the call rests on the fitted dose curve; in most records, active means well fitted curve in the direction sought with a large enough effect in the repeat runs; inconclusive means weak or mixed curves; inactive means no such curve, though single readings can be large; an effect the other way counts as inactive or inconclusive.

Legend:
[1] = qHTS assay to identify small molecule antagonists of the peroxisome proliferator-activated receptor delta (PPARd) signaling pathway - cell viability counter screen (AID 743213); conditions: PPARd-bla HEK293H viability, CellTiter-Glo luminescence, 17 h; series mostly up to 62 µM; further: nearly all actives have a fitted effect of over 50% in size
Outline: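 HEK293H cells with the PPARd UAS-bla reporter, co-treated 17 h at 37 C with compounds and L165041 (300 nM final), were lysed with CellTiter-Glo. Luminescence indicated viable cell content.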

[2] = qHTS assay to identify small molecule agonists of the farnesoid-X-receptor (FXR) signaling pathway - cell viability counter screen (AID 743218); conditions: FXR-bla HEK293T viability, CellTiter-Glo luminescence, 16 h; series mostly up to 62.6 µM; further: nearly all actives have a fitted effect of over 45% in size
Outline: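 FXR-UAS-bla HEK 293T cells exposed to compounds for 16 h at 37C. Cytotoxicity read in the same wells by CellTiter-Glo luminescence after 30 min at room temperature, following the beta-lactamase FRET read.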

[3] = qHTS assay to identify small molecule antagonists of the farnesoid-X-receptor (FXR) signaling pathway - cell viability counter screen (AID 743221; active means well fitted cell-killing curve with a large enough effect in the repeat runs, not every such curve was filed as active; further: nearly all actives have a fitted effect of over 50% in size); conditions: FXR-bla HEK293T viability, CellTiter-Glo luminescence, 16 h; series mostly up to 62.6 µM
Outline: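 FXR-UAS-bla HEK 293T cells were treated with test compounds plus chenodeoxycholic acid (50 uM final) for 16 h at 37 C. Cell viability in the same wells was then read as CellTiter-Glo luminescence after 30 min at room temperature.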

[4] = biological target: Vitamin D3 receptor (Homo sapiens) (UniProt P11473); test: qHTS assay to identify small molecule agonists of the vitamin D receptor (VDR) signaling pathway (AID 743222; calls by dose curve); conditions: HEK293T VDR-UAS-bla, beta-lactamase FRET ratio, 16 h; series mostly up to 63.5 µM
Chain of Vitamin D3 receptor (Homo sapiens) (P11473 whole entry, looked up): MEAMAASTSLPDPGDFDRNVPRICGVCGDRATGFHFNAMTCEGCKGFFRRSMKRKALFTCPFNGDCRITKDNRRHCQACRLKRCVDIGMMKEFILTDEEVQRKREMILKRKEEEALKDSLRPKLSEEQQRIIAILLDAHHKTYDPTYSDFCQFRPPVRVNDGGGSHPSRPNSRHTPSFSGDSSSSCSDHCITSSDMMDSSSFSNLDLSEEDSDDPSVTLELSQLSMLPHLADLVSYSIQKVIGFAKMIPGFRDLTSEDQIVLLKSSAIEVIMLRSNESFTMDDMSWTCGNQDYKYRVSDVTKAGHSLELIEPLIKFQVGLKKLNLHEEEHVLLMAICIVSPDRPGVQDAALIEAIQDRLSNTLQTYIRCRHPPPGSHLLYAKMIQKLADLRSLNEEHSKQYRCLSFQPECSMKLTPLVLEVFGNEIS
Outline: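 VDR-bla cells plated 4 h at 37 C, then exposed to compounds for 16 h at 37 C. Beta-lactamase reporter activity measured by fluorescence after 2 h room-temperature loading with LiveBLAzer B/G FRET substrate.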

[5] = qHTS assay to identify small molecule antagonists of the vitamin D receptor (VDR) signaling pathway - cell viability counter screen (AID 743225); conditions: VDR-bla HEK293T viability, CellTiter-Glo luminescence, 16 h; series mostly up to 61 µM; further: nearly all actives have a fitted effect of over 50% in size
Outline: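 VDR-bla HEK 293T cells, 4 h pre-incubation at 37C, then compound plus 1-alpha,25-dihydroxyvitamin D3 (3 nM final) for 16 h. After the beta-lactamase FRET read, CellTiter-Glo was added to the same wells; luminescence after 30 min at room temperature.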

[6] = qHTS assay to identify small molecule agonists of the NFkB signaling pathway (AID 1159509; active means well fitted curve in the direction sought with a large enough effect in the signal ratio in the repeat runs, not every such curve was filed as active; the % refers to the signal ratio); conditions: NFkB-bla ME-180 cells, beta-lactamase FRET ratio, 5 h; series mostly up to 61 µM
Outline: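 NFkB-bla ME-180 cells carry a beta-lactamase reporter under an NF-kB response element. They were plated overnight, then exposed to compounds for 5 h at 37 C. Read-out is LiveBLAzer FRET after 1.5 hr at room temperature (405 nm excitation; 460/530 nm emission).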

[7] = qHTS assay to identify small molecule agonists of the NFkB signaling pathway - cell viability counter screen (AID 1159515; calls by dose curve; further: nearly all actives have a fitted effect of over 55% in size); conditions: NFkB-bla ME-180 viability, CellTiter-Glo luminescence, 5 h; series mostly up to 61 µM
Outline: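 NFkB-bla ME-180 cells, 2,000/well, plated overnight at 37 C; compound added for 5 hr at 37 C. Viability read in the same wells as the bla reporter, by CellTiter-Glo luminescence after 30 min at room temperature.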

[8] = qHTS assay to identify small molecule agonists of the endoplasmic reticulum stress response signaling pathway (AID 1159516; active means well fitted activation curve with a large enough effect in the signal ratio in the repeat runs, not every such curve was filed as active; the % refers to the signal ratio); conditions: ESRE-bla HeLa, ER stress beta-lactamase reporter, 5 h; series mostly up to 61 µM
Outline: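 CellSensor ESRE-bla HeLa cells, 1,500 per well, plated overnight, then exposed to compounds for 5 hr at 37 C. Beta-lactamase reporter read with LiveBLAzer B/G FRET substrate after 2 hr at room temperature, 405 nm excitation, 460 and 530 nm emission.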

[9] = qHTS assay to identify small molecule agonists of the endoplasmic reticulum stress response signaling pathway - cell viability counter screen (AID 1159517; calls by dose curve;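 further: HeLa cells carrying an ER stress response element beta-lactamase reporter; nearly all actives have a fitted effect of over 50% in size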); conditions: ESRE-bla HeLa viability, CellTiter-Glo luminescence, 5 h; series mostly up to 61 µM
Outline: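 ESRE-bla HeLa cells, 1,500 per well, seeded overnight then treated with compounds for 5 hr at 37 C. After the beta-lactamase read, viability in the same wells is measured by CellTiter-Glo luminescence after 30 min at room temperature.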

[10] = qHTS assay to identify small molecule antagonists of the retinoid-related orphan receptor gamma (ROR-gamma) signaling pathway - cell viability counter screen (AID 1159520); conditions: Tet-on RORgamma CHO cells viability, ATP luminescence, 16 h; series mostly up to 92.4 µM; further: nearly all actives have a fitted effect of over 50% in size
Outline: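 Tet-on ROR gamma CHO cells were given compounds for 2 hr, then doxycycline hyclate at 1 uM final, and incubated 16 hr at 37 C. Viability was measured as ATP content by CellTiter-Glo luminescence.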

[11] = biological target: Nuclear receptor ROR-gamma (Homo sapiens) (UniProt P51449); test: qHTS assay to identify small molecule antagonists of the retinoid-related orphan receptor gamma (ROR-gamma) signaling pathway (AID 1159521; further: nearly all actives have a fitted effect of over 50% in size; further: potency means the concentration at half of the fitted maximal effect); conditions: Tet-on RORgamma CHO cells, RORE-luciferase, 16 h; series mostly up to 92.4 µM
Outline: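 Tet-on RORγ CHO cells carrying a ROR response element–luciferase reporter were pretreated with compounds for 2 h, then induced with 1 uM (final) doxycycline hyclate for 16 h at 37 C. Antagonism was read as decreased ONE-Glo luminescence.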

[12] = qHTS assay to identify small molecule agonists of the AP-1 signaling pathway - cell viability counter screen (AID 1159525; calls by dose curve; further: nearly all actives have a fitted effect of over 55% in size); conditions: ME-180 AP-1-bla cells viability, ATP luminescence, 5 h; series mostly up to 76.8 µM
Outline: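 AP-1-bla ME-180 cells in Opti-MEM with 0.5% dialyzed FBS, compound exposure 5 h at 37 C in 15-point titration. Viability read in the same wells as ATP content by CellTiter-Glo luminescence, normalised to tetra-n-octylammonium bromide and DMSO controls.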

[13] = qHTS assay to identify small molecule agonists of the AP-1 signaling pathway (AID 1159526; calls by dose curve); conditions: ME-180 (cervical carcinoma) AP-1-bla reporter, beta-lactamase FRET ratio, 5 h; series mostly up to 76.8 µM
[14] = qHTS assay to identify small molecule agonists of the RXR signaling pathway - cell viability counter screen (AID 1159529); conditions: RXR-alpha-bla HEK293T viability, CellTiter-Glo, 16 h; series mostly up to 76.8 µM; further: nearly all actives have a fitted effect of over 50% in size; further: potency means the concentration at half of the fitted maximal effect
Outline: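 RXR-alpha-UAS-bla HEK 293T cells in medium with 2% charcoal-stripped FBS were preincubated 5 hr, then exposed to compounds for 16 hr at 37 C. Viability was read as CellTiter-Glo luminescence after 30 min at room temperature.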

[15] = qHTS assay to identify small molecule agonists of the vitamin D receptor (VDR) signaling pathway - cell viability counter screen (AID 743224); conditions: VDR-bla HEK293T viability, CellTiter-Glo luminescence, 16 h; series mostly up to 62.6 µM; further: nearly all actives have a fitted effect of over 50% in size
Outline: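 VDR-bla cells, 4 h after plating, exposed to compounds for 16 h at 37C; viability then read in the same wells as CellTiter-Glo luminescence after 30 min at room temperature, following the bla FRET read.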

[16] = biological target: Bile acid receptor (Homo sapiens) (UniProt Q96RI1); test: qHTS assay to identify small molecule antagonists of the farnesoid-X-receptor (FXR) signaling pathway (AID 743217; active means well fitted inhibition curve with a large enough effect in the signal ratio in the repeat runs, not every such curve was filed as active; the % refers to the signal ratio); conditions: HEK293T FXR-UAS-bla, beta-lactamase ratio, CDCA-stimulated, 16 h; series mostly up to 62.6 µM
Chain of Bile acid receptor (Homo sapiens) (Q96RI1 whole entry, looked up): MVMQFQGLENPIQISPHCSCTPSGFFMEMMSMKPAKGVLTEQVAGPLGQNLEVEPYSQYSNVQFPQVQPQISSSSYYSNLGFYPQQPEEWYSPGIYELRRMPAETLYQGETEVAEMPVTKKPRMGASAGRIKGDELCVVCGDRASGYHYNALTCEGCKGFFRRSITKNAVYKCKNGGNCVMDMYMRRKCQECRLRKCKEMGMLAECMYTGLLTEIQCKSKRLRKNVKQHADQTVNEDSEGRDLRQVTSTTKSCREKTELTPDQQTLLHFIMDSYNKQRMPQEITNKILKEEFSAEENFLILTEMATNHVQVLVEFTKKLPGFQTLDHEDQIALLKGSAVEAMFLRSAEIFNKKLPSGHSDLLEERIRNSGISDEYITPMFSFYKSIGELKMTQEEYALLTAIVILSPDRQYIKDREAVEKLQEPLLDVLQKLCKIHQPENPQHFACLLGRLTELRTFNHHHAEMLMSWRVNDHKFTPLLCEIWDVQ
Outline: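 FXR-UAS-bla HEK 293T cells (beta-lactamase reporter) given compound plus chenodeoxycholic acid (50 uM final), 16 h at 37C. LiveBLAzer B/G FRET substrate added for 2 h at room temperature; fluorescence read.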

[17] = biological target: Peroxisome proliferator-activated receptor delta (Homo sapiens) (UniProt Q03181); test: qHTS assay to identify small molecule antagonists of the peroxisome proliferator-activated receptor delta (PPARd) signaling pathway (AID 743215; active means well fitted inhibition curve with a large enough effect in the signal ratio in the repeat runs, not every such curve was filed as active; the % refers to the signal ratio;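 further: cells stimulated with agonist L165041 at 300 nM final during compound exposure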); conditions: HEK293H PPARd-UAS-bla, beta-lactamase FRET ratio, antagonist, 17 h; series mostly up to 62 µM
Chain of Peroxisome proliferator-activated receptor delta (Homo sapiens) (Q03181 whole entry, looked up): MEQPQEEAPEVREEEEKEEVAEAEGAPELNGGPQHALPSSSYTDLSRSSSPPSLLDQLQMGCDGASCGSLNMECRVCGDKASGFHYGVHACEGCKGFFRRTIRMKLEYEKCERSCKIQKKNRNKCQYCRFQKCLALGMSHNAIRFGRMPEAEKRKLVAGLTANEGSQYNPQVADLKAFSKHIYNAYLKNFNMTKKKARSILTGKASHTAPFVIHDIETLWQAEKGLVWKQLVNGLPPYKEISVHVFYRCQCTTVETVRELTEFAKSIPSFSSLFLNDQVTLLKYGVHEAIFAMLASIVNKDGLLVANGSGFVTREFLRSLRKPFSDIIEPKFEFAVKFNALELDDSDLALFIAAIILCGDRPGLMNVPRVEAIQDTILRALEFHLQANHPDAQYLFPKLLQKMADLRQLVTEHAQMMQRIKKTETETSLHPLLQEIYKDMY
Outline: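 PPARd-bla HEK293H cells (UAS-bla reporter) preincubated 5 h, then given compound plus 300 nM final L165041 agonist for 17 h at 37 C. Beta-lactamase activity read by LiveBLAzer B/G FRET substrate fluorescence after 2 h at room temperature.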

[18] = biological target: Bile acid receptor (Homo sapiens) (UniProt Q96RI1); test: qHTS assay to identify small molecule agonists of the farnesoid-X-receptor (FXR) signaling pathway (AID 743220; active means well fitted activation curve with a large enough effect in the signal ratio in the repeat runs, not every such curve was filed as active; the % refers to the signal ratio); conditions: HEK293T FXR-UAS-bla, beta-lactamase FRET ratio, 16 h; series mostly up to 62.6 µM
Outline: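 Beta-lactamase reporter under UAS control in GeneBLAzer FXR HEK 293T cells (5000/well) measured with LiveBLAzer FRET substrate after 2 h at room temperature. Compound exposure lasted 16 h at 37C.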

[19] = biological target: Vitamin D3 receptor (Homo sapiens) (UniProt P11473); test: qHTS assay to identify small molecule antagonists of the vitamin D receptor (VDR) signaling pathway (AID 743223; active means well fitted inhibition curve with a large enough effect in the signal ratio in the repeat runs, not every such curve was filed as active; the % refers to the signal ratio); conditions: VDR-UAS-bla HEK293T, beta-lactamase FRET ratio, 16 h; series mostly up to 61 µM
Outline: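 VDR-bla cells were plated, incubated 4 h at 37C, then given compound and 1alpha,25-dihydroxyvitamin D3 (3 nM final). After 16 h at 37C, LiveBLAzer B/G FRET substrate was added for 2 h at room temperature and fluorescence read.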

Measured: Potency

CCCCCCCCCCCC(=O)OCC
not listed: [15] | [16] | [17] | [18] | [19]
inactive: all other assays above

O=C(O)c1cccc(C(=O)O)c1C(=O)O
active: [14] 24.8 µM
not listed: [1] | [4] | [16] | [17] | [18] | [19]
inactive: all other assays above

CC1(COc2ccc(CC3SC(=O)NC3=O)cc2)CCCCC1 (stereo not drawn)
not listed: [4] | [17] | [18] | [19]
inactive: all other assays above

CC(C)(C)NCC(O)COc1ccc(NC(=O)NC2CCCCC2)cc1 (stereo not drawn)
not listed: [14]
inactive: all other assays above

CCCC1CCCC(=O)O1 (stereo not drawn)
not listed: [4] | [5] | [16] | [18] | [19]
inactive: all other assays above

O=C(Nc1ccccc1)c1cc([N+](=O)[O-])ccc1Cl
not listed: [4] | [16] | [17] | [19]
inactive: all other assays above

CCCN(C1CCN(C(=O)C2CCNCC2)CC1)[C@@H]1CCc2ccc(OC)cc2C1
not listed: [2] | [5] | [16] | [18]
inactive: all other assays above

CC(C(=O)O)c1ccc(/C=C2\CCCCC2=O)cc1 (stereo not drawn)
not listed: [4] | [14] | [16] | [18] | [19]
inactive: all other assays above

CC(C)=CCC[C@H](C)CCO
not listed: [4] | [5] | [14] | [15] | [16] | [17] | [18] | [19]
inactive: all other assays above

C/C=C1\[C@H]2C=C(C)C[C@]1(N)c1ccc(=O)[nH]c1C2
not listed: [4] | [14] | [19]
inactive: all other assays above

S=c1[nH][nH]c(=S)s1
not listed: [3] | [14] | [16] | [18] | [19]
inactive: all other assays above

COc1cccc([C@H](O)C2CCN(CCc3ccc(F)cc3)CC2)c1OC
not listed: [1] | [5] | [14] | [19]
inactive: all other assays above

Nc1cccc2c(=O)[nH][nH]c(=O)c12
not listed: [1] | [3] | [4] | [5] | [14] | [19]
inactive: all other assays above

C/C(=C(\CCO)SS/C(CCO)=C(\C)N(C=O)Cc1cnc(C)nc1N)N(C=O)Cc1cnc(C)nc1N
not listed: [14] | [16] | [17] | [18]
inactive: all other assays above

O=C1CCCN1CCO
not listed: [2] | [3] | [5] | [14] | [16] | [18] | [19]
inactive: all other assays above

CC1=C(C)C(=O)C(CCCCC#CCCCC#CCO)=C(C)C1=O
active: [11] 29.8 µM
not listed: [3] | [4] | [14] | [15] | [17] | [18] | [19]
inactive: all other assays above

O=C1c2ccccc2C(=O)C1c1ccc2cc(S(=O)(=O)O)cc(S(=O)(=O)O)c2n1
not listed: [2] | [4] | [14] | [15] | [16] | [18] | [19]
inactive: all other assays above
